Drawing on PubChem BioAssay AID504847 (National Center for Advancing Translational Sciences (NCATS), 2011), this text covers max response, negative = inhibition and Potency for 46 molecules.

The structures appear in SMILES notation. Out of some 400,000 compounds screened, about 3,700 (0.93%) were called active. Another 3% or so got no clear call; they are omitted. Many of the other results were omitted from the sample, so actives are more common in it than they were. Values without a mark were called inactive. Calls come from the whole dose curve; as a rule, active = well fitted inhibition curve with a large enough effect; inconclusive = small, poorly fitted or top-dose-only effect, or another doubt; inactive = no such curve, though single readings can be large or run the other way.
% is set by controls: 0 for no effect and ±100 for the full control effect; potency is the fitted concentration of half-maximal effect.

In this test the target is Vitamin D3 receptor (Homo sapiens) (UniProt P11473). The test can be described thus: Inhibitors of the vitamin D receptor (VDR): qHTS. To be noted: VDR-SRC2-3 peptide fluorescence polarization, 2 h; max response, negative = inhibition: stronger effect = lower value. From the text: The vitamin D receptor (VDR) is a ligand-activated transcription factor and is partially responsible for the regulation of the endocrine system. This includes the transcriptional regulation of genes involved in the production of the parathyroid hormone (PTH) and the regulation of the blood calcium level. High levels of PHT can cause hypercalcemia in the case of primary and tertiary hyperparathyroidism. The VDR-mediated gene regulation, activated by its ligand 1,25-dihydroxyvitamin D3 (1,25-(OH)2D3), is governed by the recruitment of coactivators. Our hypothesis is that small molecules, with the ability to inhibit the interaction between VDR and certain coactivators, are able to selectively modulate VDR-mediated transcription. Our long term objective is the application these VDR-coactivator inhibitors to study the role of VDR-coactivator binding for specific VDR regulated genes. Ultimately, these molecules can be developed into new treatments for hypercalcemic hyperparathyroidism. No small molecule or non-peptide inhibitors are known for the VDR-coactivator interaction.
Vitamin D3 receptor (Homo sapiens), sequence (P11473 whole entry, looked up): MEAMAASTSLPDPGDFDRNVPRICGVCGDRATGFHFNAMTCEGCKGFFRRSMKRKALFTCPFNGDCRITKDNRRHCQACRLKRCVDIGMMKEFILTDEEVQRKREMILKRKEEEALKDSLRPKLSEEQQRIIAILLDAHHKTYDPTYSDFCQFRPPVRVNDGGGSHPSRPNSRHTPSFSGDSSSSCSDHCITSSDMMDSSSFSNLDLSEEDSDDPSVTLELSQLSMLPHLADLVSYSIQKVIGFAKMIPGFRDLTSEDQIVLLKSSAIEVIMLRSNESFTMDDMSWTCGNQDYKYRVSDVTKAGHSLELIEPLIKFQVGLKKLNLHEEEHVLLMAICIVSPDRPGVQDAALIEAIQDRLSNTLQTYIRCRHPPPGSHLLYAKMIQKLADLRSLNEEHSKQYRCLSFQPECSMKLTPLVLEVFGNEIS
In a collaboration between the University of Wisconsin, Milwaukee and the NIH Chemical Genomics Center (NCGC) a HTS-compatible enzymatic assay was developed. The assay uses fluorescence polarization as its read-out to measure the inhibition between VDR and coregulator peptide SRC2-3 exerted by small molecules. This assay was used to screen the NIH Molecular Libraries Small Molecule Repository (MLSMR).
NIH Chemical Genomics Center [NCGC]
NIH Molecular Libraries Probe Centers Network [MLPCN]
Assay Submitter (PI): Alexander Arnold, University of Wilwaukee
Both solutions are kept at 4 deg C and protected from light and dispensed using a Kalypsys dispenser. Then 23nl of compounds and controls are added with Kalypsys pintool. […] Plate is centrifuged at 1000 RPM for 15 seconds to remove any residual bubbles. The plate is then incubate at ambient room temperature for 2 hours.
For orientation: qHTS replaces the single test concentration by a dilution series.
As for `CCOC(=O)c1cnc2c(C)cc(Cl)cc2c1NCCc1ccc(OC)c(OC)c1`, the max response, negative = inhibition was 2.98%.

As to `COc1ccc(S(=O)(=O)Nc2ccccc2C(=O)N2CCCC2)cc1C`, the max response, negative = inhibition is 4.61%.

In the case of `COC(=O)c1cccc(N2C(=O)C3C4C=CC(CC4)C3C2=O)c1` (stereo unspecified), the max response, negative = inhibition is 12.5%.

`CCc1ccc(NC(=O)C2CCCN2S(=O)(=O)c2ccc3nc(-c4ccccc4)[nH]c3c2)cc1` (stereo unspecified): the max response, negative = inhibition is 14.5%.

For `OCC(CO)NC1C[C@](O)(CO)[C@@H](O)[C@H](O)[C@H]1O` (stereo partly specified), the max response, negative = inhibition is 1.5%.

With `O=C(C1CCCN(S(=O)(=O)c2cccc3nonc23)C1)N1CCN(c2ccccc2F)CC1` (stereo unspecified), the max response, negative = inhibition was -15.4%.

`O=C(NC1=CC(=O)c2ccccc2C1=O)c1ccccc1`: the Potency is 11.2 µM (active).

As for `CCN(CC)c1nn2c(=O)c(C(=O)NCCc3ccccc3)cnc2s1`, the max response, negative = inhibition was 2.65%.

Consider `O=C(c1ccco1)N1CCC[C@@]2(CCN(c3ccccc3)C2)C1`, for which the Potency is 44.7 µM (active).

Consider `O=C(CN1CCC(O)(c2ccccc2)CC1)Nc1ccc2c(c1)OCCO2`, for which the max response, negative = inhibition is 0.904%.

For the molecule `CCN(CCCNC(=O)Cn1ncc2c([nH]c3ccccc32)c1=O)c1cccc(C)c1`, the max response, negative = inhibition is 2.86%.

Take `COc1ccc(-c2nc3ccccc3s2)cc1NC(=O)COc1ccccc1C`: the max response, negative = inhibition was 1.1%.

As for `O=C(c1cccnc1)N(c1cc2sc(=O)oc2c2ccccc12)S(=O)(=O)c1ccccc1`, the Potency was 25.1 µM (active).

In the case of `Cc1cc(NC(=O)C2CCC(CNS(=O)(=O)c3ccc(Br)s3)CC2)ccc1Br` (stereo unspecified), the max response, negative = inhibition is -18%.

Turning to `Cc1cc(C(=O)NNS(=O)(=O)c2ccccc2C(F)(F)F)nn1C(C)(C)C`, the max response, negative = inhibition is 3.25%.

For the molecule `Cc1nc2ccn(Cc3cccnc3)c(=O)c2cc1C(=O)N1CCN(c2ccccc2F)CC1`, the max response, negative = inhibition was -2.65%.

With `COc1cccc(-c2nnc3n(CCc4ccccc4)c(=O)c4ccccc4n23)c1O`, the max response, negative = inhibition was 17.6%.

Consider `CC(Sc1nc(-c2ccccc2)cc(C(F)(F)F)n1)C(=O)Nc1ccc2c(c1)OCO2` (stereo unspecified), for which the max response, negative = inhibition was -18.9%.

Regarding `CCOC(=O)c1sc(NC(=O)/C=C/c2ccc(C(C)C)cc2)c(C(=O)OCC)c1C`, the max response, negative = inhibition was -21.4%.

On to `CN(Cc1ccco1)c1cc(-c2ccccc2C(F)(F)F)ncn1`, for which the Potency was 39.8 µM (active).

Take `O=C1C=C(c2ccc(Cl)cc2)C(=O)N1Nc1ccccc1`: the Potency is 22.4 µM (active).

Turning to `O=C(/C=C/c1ccc(Cl)cc1Cl)c1cccnc1`, the Potency is 20 µM (active).

Consider `COc1ccccc1CNc1ncnc2ccc(-c3ccc4c(c3)OCO4)cc12`, for which the max response, negative = inhibition is -6.36%.

On to `CCC(C(=O)Nc1ccc(C(C)C)cc1)c1ccccc1` (stereo unspecified), for which the max response, negative = inhibition was -16.3%.

Turning to `CC(=O)OC1=C(C(C)=O)N(Cc2ccccc2)S(=O)(=O)c2ccccc21`, the max response, negative = inhibition was 8.35%.

For the molecule `O=c1[nH]c2ccccc2n2c(-c3ccccc3)nnc12`, the Potency was 12.6 µM (active).

Turning to `Nc1ncnc2c1c(I)cn2[C@@H]1C[C@H](N)[C@@H](O)[C@H]1O`, the max response, negative = inhibition is -8.19%.

With `CCCOC(=O)c1ccc(N2C(=O)c3ccccc3C2=O)cc1`, the max response, negative = inhibition is -19.4%.

For `CCOc1ccc(NC(=O)Cn2c(C)ccc(C#N)c2=O)cc1`, the max response, negative = inhibition was -0.0869%.

For `CCCCOc1ccc(C(=O)N2CC(=O)Nc3ccc(Br)cc3C2c2ccc(F)cc2)cc1` (stereo unspecified), the max response, negative = inhibition is -9.94%.

For the molecule `NS(=O)(=O)c1ccc(NC2=CC(c3ccc(F)cc3)N(c3ccc(S(N)(=O)=O)cc3)C2=O)cc1` (stereo unspecified), the max response, negative = inhibition is 21.6%.

`COCCn1c(=O)c(-c2ccccc2)nc2cnc(N3CCOCC3)nc21`: the max response, negative = inhibition was 8.94%.

On to `CC(=O)c1c(C)n(S(=O)(=O)c2ccc(Cl)cc2)c2ccc(NS(=O)(=O)c3ccc(Cl)cc3)cc12`, for which the Potency was 79.4 µM (active).

In the case of `CC1(C)OC2CC(=O)OC[C@@]23C1CC(=O)[C@]1(C)C3CC[C@@]2(C)C(c3ccoc3)OC(=O)C3O[C@@]321` (stereo partly specified), the max response, negative = inhibition was 3.74%.

`O=C(Nc1ccccc1-c1ccccc1)c1ccccc1[N+](=O)[O-]`: the max response, negative = inhibition was -7.79%.

`O=[N+]([O-])c1cccc2ncccc12`: the Potency is 12.6 µM (active).

In the case of `CC(=O)Nc1ccc(S(=O)(=O)N2N=NC3C2C2CC4C3(CN(C(=O)OC(C)(C)C)S4(=O)=O)O2)cc1` (stereo unspecified), the max response, negative = inhibition was -28.4%.

For `COc1cc(OC)c2c(c1Cl)OC1(C2=O)C(O)=CC(=O)CC1C` (stereo unspecified), the max response, negative = inhibition was 1.06%.

As to `COc1cc2c(cc1OC)[C@@H](Cc1cc(OC)c(OC)c(OC)c1)[N+](C)(CCCOC(=O)CC/C=C/CCC(=O)OCCC[N+]1(C)CCc3cc(OC)c(OC)cc3[C@H]1Cc1cc(OC)c(OC)c(OC)c1)CC2` (stereo partly specified), the max response, negative = inhibition is 3.39%.

As for `COc1ccc(C2CC(=O)N(Cc3ccccc3C)c3c2c(C)nn3-c2nc(C)cc(C)n2)c(OC)c1` (stereo unspecified), the max response, negative = inhibition was 5.38%.

As for `CCOc1ccc(S(=O)(=O)N2CCN(C(=S)NCC3CCCO3)CC2)cc1` (stereo unspecified), the max response, negative = inhibition is 28.2%.

`Cc1ccc(Cn2cc(CCC(=O)NCc3ccc(OC(C)C)cc3)c3ccccc32)cc1`: the max response, negative = inhibition is 7.91%.

Take `O=C(c1cc(-c2ccc(O)cc2)on1)N1CCOCC1`: the max response, negative = inhibition is 4.52%.

For `CCOC(=O)c1cc2c(=O)n3ccccc3nc2n(CC2CCCO2)c1=NC(=O)c1ccc(C(C)(C)C)cc1` (stereo unspecified), the max response, negative = inhibition was -4.97%.

For `CC(C)=CCN1CCC2(CCc3ccccc32)CC1`, the max response, negative = inhibition was 10%.

For the molecule `C=CCOc1ccc(/C=C2/C(=O)ON=C2C)cc1OCC`, the Potency is 79.4 µM (active).
